# Records with an inconclusive call do not appear. A number with no mark means an inactive call. The call rests on the fitted dose curve. Non-standard residues stand in square brackets, D forms with d. Residues, ends and D or L forms follow the SMILES beside them. *: point of attachment. Sta = CC(C)C[C@H](N)[C@@H](O)CC(=O)O; Isovaleryl = CC(C)CC(=O)*
# Biological target: Thyrotropin receptor (Homo sapiens) (UniProt P16473)
# Assay: qHTS assay to identify small molecule antagonists of the thyroid stimulating hormone receptor (TSHR) signaling pathway (AID 1259385); further: nearly all actives have a fitted effect of over 20% in size
# Details: TSHR-HEK293 cAMP HTRF, TSH-stimulated antagonist mode; series mostly up to 92.4 µM; activity change, negative = inhibition: at the top concentration
# From the text: U.S. Tox21 Program National Center for Advancing Translational Sciences [NCATS] NIH Chemical Genomics Center [NCGC] U.S. Environmental Protection Agency [EPA] National Institutes of Environmental Health Sciences [NIEHS] National Toxicology Program [NTP] U.S. Food and Drug Administration [FDA] Tox21 Assay Overview: TSHR is the receptor for thyrotropin (thyroid stimulating hormone or TSH), a member of the glycoprotein hormone family. TSH is released by the anterior pituitary gland and is the main regulator of thyroid gland growth and development. Upon binding circulating thyrotropin, a G-protein signal cascade activates adenylyl cyclase and […] cAMP concentration is increased. cAMP is a key second messenger involved extensively in cellular signal transduction pathways associated with the majority of G-protein coupled receptors (GPCRs). The activation of these GPCRs by neurotransmitters, lipids, nucleotides, peptides and hormones results in the activation or the inhibition of plasma membrane-bound adenylate cyclase through heterotrimeric G-proteins. A cell-based TSHR assay can be used to screen chemical compounds that modulate TSHR either in agonist or antagonist mode.
# Tox21 Assay Protocol Summary: TSHR-Hek293 cells were dispensed at 800 cells/4uL/well in 1536-well white plates using a Multidrop dispenser. After the assay plates were incubated at a 37C/5% CO2 incubator for 18 hrs, 23 nL of compounds dissolved in DMSO, positive controls or DMSO only was transferred to the assay plate by a pin tool, followed by 1 ul medium containing Ro20-1724. For the antagonist mode screening, 1 uL of TSH was added on the top of the cell/compound mixtures to achieve a final agonist concentration of 1.5 ng/mL. After 30 min of incubation at room temperature, 2.5 ul/well of cAMP-d2 and 2.5 ul/well of anti-cAMP-cryptate were added respectively into the assay plates using a Flying Reagent Dispenser. The plates were incubated at room temperature for 1 hr. The fluorescence intensity in the plates was measured using an Envision plate reader. Each test compound was measured at 15 concentrations and in triplicates.
# On the % scale 0 is the no-effect control and ±100 the full control effect.
# Chain of Thyrotropin receptor (Homo sapiens) (P16473 whole entry, looked up): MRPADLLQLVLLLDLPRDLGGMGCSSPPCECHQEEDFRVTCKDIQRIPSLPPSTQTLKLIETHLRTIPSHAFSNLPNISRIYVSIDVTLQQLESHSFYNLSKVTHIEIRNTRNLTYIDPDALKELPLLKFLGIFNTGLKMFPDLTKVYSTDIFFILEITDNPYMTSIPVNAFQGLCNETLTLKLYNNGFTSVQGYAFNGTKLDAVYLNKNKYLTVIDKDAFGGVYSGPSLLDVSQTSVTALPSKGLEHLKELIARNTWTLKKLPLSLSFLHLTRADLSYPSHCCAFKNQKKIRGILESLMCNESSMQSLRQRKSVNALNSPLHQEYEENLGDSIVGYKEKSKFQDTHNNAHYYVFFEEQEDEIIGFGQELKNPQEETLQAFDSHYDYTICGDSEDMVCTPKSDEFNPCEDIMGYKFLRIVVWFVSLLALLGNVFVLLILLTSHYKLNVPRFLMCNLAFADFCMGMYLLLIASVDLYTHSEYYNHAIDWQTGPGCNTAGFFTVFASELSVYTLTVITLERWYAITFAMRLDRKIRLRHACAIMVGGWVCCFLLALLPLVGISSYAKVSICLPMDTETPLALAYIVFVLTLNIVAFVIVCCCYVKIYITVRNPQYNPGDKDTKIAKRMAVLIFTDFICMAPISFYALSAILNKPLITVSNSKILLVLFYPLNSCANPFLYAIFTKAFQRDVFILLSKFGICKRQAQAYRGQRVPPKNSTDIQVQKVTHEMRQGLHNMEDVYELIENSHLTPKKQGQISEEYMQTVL
row,Compound,"activity change, negative = inhibition"
1,COC(=O)c1cc(Cl)c(NC(C)=O)cc1OC,0.76% [at 42.5 µM]
2,COc1cc(C(=O)NC2CCCNC2)cc(OC)c1OC (stereo not given),-2.2% [at 42.5 µM]
3,N#Cc1cc(NC(=O)C(=O)O)c(Cl)c(NC(=O)C(=O)O)c1,-3.01% [at 42.5 µM]
4,NC(=O)CC[C@@H](N)C(=O)O,-0.116% [at 42.5 µM]
5,CC(=O)OC1CCC(C(C)(C)C)CC1 (stereo not given),5.45%
6,CC(C)C(C)C,1.35%
7,CC(=O)Nc1ccc(OCCOCCOc2ccc(NC(C)=O)cc2)cc1,4.1% [at 42.5 µM]
8,CC(C)CC(O)Cc1ccccc1 (stereo not given),1.58%
9,CN(C)CCc1c[nH]c2ccc(CS(=O)(=O)N3CCCC3)cc12,0.0424% [at 42.5 µM]
10,CC[C@@]1(c2ccccc2)NC(=O)N(C)C1=O,2.95% [at 42.5 µM]
11,CC(O)CCCCn1c(=O)c2c(ncn2C)n(C)c1=O (stereo not given),2.65% [at 42.5 µM]
12,CCN(CC)CC(=O)Oc1ccc(NC(C)=O)cc1,4.69% [at 42.5 µM]
13,CCCC(=O)OC,1.96%
14,CCCC(=O)C(CC)Sc1ccoc1C (stereo not given),-10.7%
15,OCCC(F)(F)C(F)(F)C(F)(F)C(F)(F)C(F)(F)C(F)(F)F,-0.925%
16,COCc1nnc(-c2ccc[n+]([O-])c2)n1-c1c(Cl)c(Cl)cc2[nH]c(=O)c(=O)[nH]c12,0.467%
17,CCCCCCCCOCCC#N,-0.502%
18,CC(C)(C)C(=O)NCCCC(=O)O,0% [at 42.5 µM]
19,CC(C)(C)C(=O)CC(=O)C(C)(C)C,0.531%
20,CC(=O)OC/C=C(/C)CCC=C(C)C,-0.991%

row,Compound,"activity change, negative = inhibition"
1,NS(=O)(=O)c1cc2c(cc1C(F)(F)F)NCNS2(=O)=O,0.414% [at 42.5 µM]
2,CC(C)CC(=O)N[C@H](C(=O)N[C@H](C(=O)N[C@@H](CC(C)C)[C@@H](O)CC(=O)N[C@@H](C)C(=O)N[C@@H](CC(C)C)[C@@H](O)CC(=O)O)C(C)C)C(C)C (Isovaleryl-VV[Sta]A[Sta]-OH),0.986% [at 42.5 µM]
3,COC(=O)c1ccc(C(=O)O)cc1,-0.41%
4,CC(=O)SCC(CC(=O)c1ccc(C)cc1)C(=O)O (stereo not given),3.41% [at 42.5 µM]
5,CCCCN1C(=O)c2ccccc2C1=O,1.22%
6,O=C(O)CCCCCCCCCC(=O)O,1.63%
7,COc1cc(S(N)(=O)=O)cc(C(=O)O)c1OC,-1.47% [at 42.5 µM]
8,COC(=O)/C=C(\C)CCC=C(C)C,6.28%
9,N[C@H]1C(O)O[C@H](CO)[C@@H](O)[C@@H]1O (stereo not given in full),2.92% [at 42.5 µM]
10,CCCCCCCCC1CO1 (stereo not given),5.26%
11,CC(C)(O)c1ccc(C(C)(C)O)cc1,-0.41%
12,CCCCC(CC)COC(=O)CC#N (stereo not given),-0.553%
13,CCNC(=O)C(C)OC(=O)Nc1ccccc1 (stereo not given),-2.54%
14,COc1cnc(NS(=O)(=O)c2ccc(N)cc2)nc1,3.36% [at 42.5 µM]
15,CC(C)(Sc1cc(C(C)(C)C)c(O)c(C(C)(C)C)c1)Sc1cc(C(C)(C)C)c(O)c(C(C)(C)C)c1,0.786% [at 42.5 µM]
16,CNCCc1ccccn1,0.498% [at 42.5 µM]
17,CC(C)(O)CCCC1=CCC(C=O)CC1 (stereo not given),1.57%
18,C[n+]1ccccc1/C=N/O,4.45% [at 42.5 µM]
19,CC(=O)O[C@@H]1CC2C3CCc4cc(OC(=O)c5ccccc5)ccc4C3CCC2(C)[C@H]1OC(C)=O (stereo not given in full),4.91% [at 42.5 µM]
20,Cc1cc(N)no1,-2.02%

# From PubChem BioAssay (Tox21)
